Inconclusive results are not listed. Entries that show only a call come without a potency. A number with no mark means an inactive call. Calls of active or inactive are those of the source. The call rests on the fitted dose curve.
Molecular target: 5-hydroxytryptamine receptor 2A (Homo sapiens) (UniProt P28223)
Assay: 5-hydroxytryptamine receptor 2A (HTR2A) small molecule agonists, cell-based qHTS assay (AID 1963587); further: nearly all actives have a fitted effect of over 30% in size
Conditions: HTR2A-CHO cells, calcium flux fluorescence, agonist mode; series mostly up to 76.8 µM
Excerpt: National Center for Advancing Translational Sciences [NCATS]
Division of Preclinical Innovation [DPI]
U.S. Environmental Protection Agency [EPA]
National Institutes of Environmental Health Sciences [NIEHS]
National Toxicology Program [NTP]
U.S. Food and Drug Administration [FDA]
The HTR2A receptor is a subtype of the 5-HT2 receptor that belongs to the serotonin receptor family and is a G protein-coupled receptor (GPCR). The HTR2A-CHO cell line stably expressing human 5-hydroxytryptamine receptor 2A (HTR2A) can be used for screening agonists of interactions between 5-HT2 and its ligands. The HTR2A-CHO calcium flux assay is a homogeneous fluorescence-based assay for detecting the intracellular calcium level using FDSS kinetic plate reader system.
HTR2A-CHO cells were dispensed at 2000 cells/3uL/well in 1536-well black-clear bottom plates using a Multidrop Dispenser. After the assay plates were incubated at a 37 C/5% CO2 incubator for 18 h, 3 uL of Dye Loading Buffer was transferred to the assay plate by a Flying Reagent Dispenser. The assay plates were incubated at 37 C for 1h. For agonist mode, 23 nL of compounds dissolved in DMSO, positive controls or DMSO only was transferred to the assay plate by a pin tool. The fluorescence intensity in the plates was measured using FDSS 7000EX kinetic plate reader for 2 min at 1 sec intervals.

5-hydroxytryptamine receptor 2A (Homo sapiens), sequence (P28223 whole entry, looked up): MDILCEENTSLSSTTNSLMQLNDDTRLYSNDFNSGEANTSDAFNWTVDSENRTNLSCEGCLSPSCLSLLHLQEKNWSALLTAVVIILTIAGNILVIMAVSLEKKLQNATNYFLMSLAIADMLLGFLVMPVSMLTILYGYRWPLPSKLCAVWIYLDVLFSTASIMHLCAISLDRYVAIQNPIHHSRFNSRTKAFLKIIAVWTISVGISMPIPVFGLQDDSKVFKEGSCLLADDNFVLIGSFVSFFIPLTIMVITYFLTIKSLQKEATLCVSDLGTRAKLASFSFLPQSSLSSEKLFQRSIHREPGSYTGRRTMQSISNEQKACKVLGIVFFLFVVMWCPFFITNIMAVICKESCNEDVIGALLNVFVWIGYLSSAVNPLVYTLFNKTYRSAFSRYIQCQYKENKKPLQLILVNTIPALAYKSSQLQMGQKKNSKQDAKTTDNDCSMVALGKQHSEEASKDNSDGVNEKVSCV

Row | Structure (SMILES) | Potency | activation
1 | C=CC(=O)OCCCCCC | inactive | –
2 | CC1CCc2nccnc21 (stereo not given) | inactive | –
3 | O=C(O)c1ccc(OCCN2CCCCC2)cc1 | inactive | –
4 | N#CC1(c2ccc(F)cc2)CCC(=O)CC1 | inactive | –
5 | C1CN(CCOCCN2CCOCC2)CCO1 | inactive | –
6 | CCCCCCCCCCCCI | inactive | –
7 | CC(C)(CC(=O)O)C(=O)O | inactive | –
8 | CN1CCOCC1 | inactive | –
9 | CCCCCCCCCCCCCCCCCC(=O)OCC(CC)CCCC (stereo not given) | inactive | –
10 | CC(=O)Nc1ncc([N+](=O)[O-])s1 | inactive | –
11 | Nc1ccc2cc3ccccc3cc2c1 | inactive | –
12 | Cc1occc1SSc1ccoc1C | inactive | –
13 | Cc1ccc(S(N)(=O)=O)cc1 | inactive | –
14 | CCCc1ccc(N)cc1 | inactive | –
15 | CC(=O)O[C@@H]1C[C@@H]2CC[C@@]1(C)C2(C)C | inactive | –
16 | CCCCCCCCC(=O)OCC | inactive | –
17 | CCOC(=O)C(C)Oc1ccc(Oc2cnc3cc(Cl)ccc3n2)cc1 (stereo not given) | inactive | –
18 | C/C=C/C(=O)O | inactive | –
19 | CC(=O)OCCN(CCOC(C)=O)c1ccc(N=Nc2ccc([N+](=O)[O-])cc2C#N)cc1 | inactive | –
20 | CC(=O)OCCOCCOCCOC(C)=O | inactive | –

Row | Structure (SMILES) | Potency | activation
21 | NS(=O)(=O)c1ccc(NC(=O)CCC(=O)O)cc1 | inactive | –
22 | CC(C)COC(=O)c1ccccc1O | inactive | –
23 | CN(C)c1cccc(O)c1 | inactive | –
24 | CCCCCCCCCCCCCCC(=O)O | inactive | –
25 | CCCOCCO | inactive | –
26 | O=C(O)CCCCCCCCCCC(=O)O | inactive | –
27 | CCCC[C@H]1CN(CC2CCOCC2)C(=O)OC12CCN(C1(C)CCN(C(=O)c3c(C)ncnc3C)CC1)CC2 | inactive | –
28 | CCCCCCCC/C=C\CCCCCCCC(=O)OCCCC | – | 5.55% [at 15.9 µM]
29 | O=P(O)(O)O | inactive | –
30 | COc1ccc(C#N)cc1 | inactive | –
31 | Cc1ccc(N=Nc2c(O)ccc3ccccc23)c(C)c1 | inactive | –
32 | O=[N+]([O-])c1ccccc1CCO | inactive | –
33 | COc1ccc(-c2coc3cc(O)cc(O)c3c2=O)cc1 | inactive | –
34 | C=C(C)C(=O)NCCC[N+](C)(C)C | inactive | –
35 | C=CC(C)(O)CC/C=C(\C)CCC=C(C)C (stereo not given) | inactive | –
36 | O=C(c1ccc(O)cc1O)c1ccc(O)cc1O | inactive | –
37 | CCCC(C)CCC(C)=O (stereo not given) | inactive | –
38 | CC(C)OC(=O)CCCCC(=O)OC(C)C | inactive | –
39 | CCC/C=C/CO | inactive | –
40 | CCOC(/C=C(\C)CCC=C(C)C)OCC | inactive | –
